# Hits are enriched below; roughly 3.4% of the tested compounds scored in any of these assays.
# TEAD-YAP inh = TEAD-YAP interaction inhibition, primary screen, TEAD-YAP interaction inhibitor project, luminescence, HEK-TIYL cells; inhibition, % at 9.12 µM; TEAD-Gal4/YAP UAS-luciferase luminescence; actives 1.4% (n = 640,000); in the data active = inhibition above about 32%;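 note: 0% = median of test compound wells and 100% = reference inhibitor wells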
# GPR151 activ = activators of human GPR151, primary screen, cell-based, PathHunter beta-arrestin, luminescence | G-protein coupled receptor 151 (Homo sapiens), Q8TDV0 | PathHunter beta-arrestin GPR151 cells | activation, % at 11.2 µM | actives 1% (n = 650,000) | AID 1508602, 2020; in the data active = activation above about 4.9%;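 note: 0% = median of compound wells and 100% = cells with positive control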
# MITF inh = MITF inhibitors, primary screen, biochemical, AlphaScreen, human | AlphaScreen MITF homodimerization, bead proximity signal | inhibition, % at 2.6 µM | actives 0.91% (n = 650,000); in the data active = inhibition above about 50%;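 note: 0% = vehicle wells with protein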
# Target sequence (O75030 whole entry, looked up): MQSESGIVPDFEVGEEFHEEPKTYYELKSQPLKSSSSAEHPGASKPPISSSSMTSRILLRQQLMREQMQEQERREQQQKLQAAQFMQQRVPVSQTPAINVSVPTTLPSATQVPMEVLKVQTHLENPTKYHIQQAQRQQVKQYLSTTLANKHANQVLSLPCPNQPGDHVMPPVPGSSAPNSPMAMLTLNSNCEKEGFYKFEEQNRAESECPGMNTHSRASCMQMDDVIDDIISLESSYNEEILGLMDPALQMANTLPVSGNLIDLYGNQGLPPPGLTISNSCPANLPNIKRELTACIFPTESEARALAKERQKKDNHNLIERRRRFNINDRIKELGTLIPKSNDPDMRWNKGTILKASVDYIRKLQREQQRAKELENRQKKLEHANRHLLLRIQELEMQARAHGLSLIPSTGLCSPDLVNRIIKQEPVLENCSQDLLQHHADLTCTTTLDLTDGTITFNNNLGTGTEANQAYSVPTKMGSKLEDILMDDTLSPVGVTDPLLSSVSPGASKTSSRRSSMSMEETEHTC
# FBW7 act = FBW7 E3 ligase activators, primary screen, biochemical, AlphaScreen, human; AlphaScreen FBW7–phospho-cyclin E peptide binding, activator screen; normalized activity (activation), % at 26.1 µM; actives 0.13% (n = 650,000); AID 1259310, 2017; in the data active = normalized activity above about 1.9%;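 note: purified mutant Fbw7 with reduced substrate affinity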
# * marks the source's active call; other numbers are inactive results.
SMILES,TEAD-YAP inh,GPR151 activ,MITF inh,FBW7 act
Oc1ccc(CCNc2nc(Nc3ccccn3)nc3c2ncn3-c2ccsc2)cc1,46*,-1,12,0
Cn1cnnc1SCC(=O)Nc1ccccc1O,0,0,6,0
CN(C)C(=O)n1nnc2ccccc21,59*,0,14,0
CSc1ccccc1NC(=O)/C=C/c1ccc([N+](=O)[O-])o1,56*,-1,2,0
COc1ccc(C2CC(=O)C3=C(C2)NC(C)=C(C(=O)OCc2ccccc2)C3c2cccc([N+](=O)[O-])c2)cc1 (stereo not drawn),59*,1,1,0
CNC(=O)c1ccccc1Nc1cc(NC(=O)Cc2ccc(F)cc2)ncc1C(F)(F)F,72*,0,-7,0
O=C(CCN1CCc2ccccc21)c1ccc2c(c1)OCCO2,45*,1,5,0
O=C1/C(=C/c2ccc([N+](=O)[O-])cc2)C=C(c2ccccc2)N1c1ccc(Cl)c(Cl)c1,4,-1,8,0
CN1CCN(C(=O)c2ccc(-c3nc(Nc4ccccc4)c4ncn(-c5ccsc5)c4n3)cc2)CC1,23,0,-8,0
O=C(NCCc1ccccc1)c1ccc(OC2CCN(C(=O)C3=CCCC3)CC2)cc1,65*,2,-4,0
O=C(O)C1Nc2c(O)ccc(Br)c2C2C=CCC12 (stereo not drawn),2,0,86*,0
O=C(O)C1Nc2ccc3ccccc3c2C2C=CCC12 (stereo not drawn),-2,0,24,0
CC1Cc2ccccc2N1C(=O)CSc1nnc(Cc2cccs2)n1C (stereo not drawn),47*,0,-4,0
O=C(Nc1nc2ccccc2[nH]1)c1ccccc1Cl,83*,-11,3,0
Cc1nc2ccccn2c1-c1csc(Nc2ccc(N)cc2)n1,54*,0,6,0
CCOC(=O)/C(C#N)=C/c1ccc(NC(=O)CCl)cc1,16,1,10,0
Nc1cc(C(=O)c2ccc(O)c(N)c2)ccc1O,-4,0,20,0
Cc1c(C(=O)Nc2ccc3c(c2)OCO3)oc2ccc3c(c12)C(=O)CC(C)(C)O3,42*,0,1,0
CC(=O)C1=C(O)C(=O)N(CCCO)C1c1ccc([N+](=O)[O-])cc1 (stereo not drawn),-3,1,6,0
CCCCOc1cccc(OCCCN2CCN(C)CC2)c1,6,0,-8,0
O=C(COc1ccc(Br)cc1Cl)Nc1nccs1,92*,-8,12,1
COCCNC(=S)NNC(=O)CSCc1ccccc1Br,1,1,21,2.8*
COc1cc(/C(C)=N/NC(=O)c2n[nH]c3c2CCC3)ccc1O,35*,1,1,0
COc1cc(Nc2nc(Nc3cnccn3)nc3c2ncn3C(C)C)cc(OC)c1OC,47*,2,5,0
Cc1ccc(N(CC(=O)NC2CC3CCC2C3)S(C)(=O)=O)cc1Cl (stereo not drawn),5,2,11,0
SMILES,TEAD-YAP inh,GPR151 activ,MITF inh,FBW7 act
O=C(Nc1ccc2[nH]ncc2c1)[C@H]1CCCN1C(=O)C(O)c1ccc(F)cc1F (stereo partly drawn),-4,-1,-2,0
O=c1[nH]c(CCl)nc2sc(-c3ccccc3)cc12,33*,-2,5,0
O=C(Nc1ccc(N2CCCN(C(=O)C3CC3)CC2)cc1)c1ccc(-n2cccc2)cc1,33*,2,9,0
CC(=O)OC1C2CC(C1I)C(C(F)(F)F)(C(F)(F)F)N2 (stereo not drawn),1,0,10,0
O=C1/C(=C/c2ccco2)CCc2ccccc21,-54,-3,22,0
COc1cc(C(=O)NC(=S)Nc2ccc(Br)cn2)cc(OC)c1OC,4,1,17,0
O=C(/C=C/Nc1ccc([N+](=O)[O-])cc1Br)c1ccccc1,43*,-1,7,0
CCOC(=O)c1c(N2C(N)=C(C#N)C(c3ccc(F)cc3)C3=C2CC(C)(C)CC3=O)sc2c1CCCC2 (stereo not drawn),2,0,14,0
CN1C(=O)C(=Cc2ccc(OCc3cccc(C(=O)O)c3)cc2)C(=O)N(C)C1=O,43*,-9,0,0
NC(=O)c1ccc(-c2nc(NCCO)c3ncn(-c4ccccc4)c3n2)cc1,64*,0,-2,0
CCCN1CCC(N2C[C@H](NCc3ccccc3C(F)(F)F)C[C@H]2C(=O)NC)CC1,16,-1,7,1
O=C(NCCN1CCOCC1)c1cnc(NCc2ccc3c(c2)OCO3)s1,3,0,12,0
Cc1cc(NC(=O)CSc2nnc(-c3ccco3)c(-c3ccco3)n2)no1,32*,0,25,0
COc1ccc2nc(-c3ccc(NC(=O)c4ccccc4F)cc3)cn2n1,-23,0,4,0
O=C(Nc1noc2ncccc12)c1ccccc1Cl,94*,-4,-6,-1
Cc1ccc2c(c1)C(=O)C(=O)N2CCCl,60*,1,0,0
Nn1cnn2c(SCC(=O)Nc3ccc(Br)cc3)nnc12,10,1,2,0
COc1cc(-c2ncnn2-c2sc3c(c2C#N)CCCCC3)ccc1O,79*,0,-12,0
CC(=O)Nc1ccc(Nc2nc(Nc3ccc(N4CCOCC4)cc3)ncc2C)cc1,12,2,11,0
C=CCN(c1ccc(C(=O)NCc2ccc3c(c2)OCO3)cc1)S(C)(=O)=O,-9,2,-7,0
Cc1nc(SCc2nnc(-c3ccccc3)o2)c(C#N)c(C)c1C,92*,0,-3,0
O=C(Cc1ccc(F)cc1)Nc1cc(-n2ccnc2-c2ccccc2)ccn1,39*,-1,-6,0
O=C(CCc1ccccc1)NC(=S)Nc1cccc(S(=O)(=O)N2CCCC2)c1,47*,1,-7,0
CC1Oc2ccccc2N(Cc2ccc(Cl)cc2)C1=O (stereo not drawn),-8,-1,19,0
Cc1cccc(C(=O)Nc2c(C(=O)N3CCN(C)CC3)cnn2-c2ccccc2)c1,11,-1,14,2.3*
Cc1ccc(C(=O)c2cc([N+](=O)[O-])ccc2N2CCOCC2)c(C)c1,62*,-1,15,0
COc1ccc(N(CC(=O)Nc2ccc(Cl)cc2)S(C)(=O)=O)cc1Cl,4,1,-1,0
